Results on 7 compounds are retold here after PubChem BioAssay (EPA / NIEHS).

Read-out in experiment [1]: UDP glucuronosyltransferase (UGT1A1), UGT1A1 (gene 54658)
Nature of the experiment: LTEA_HepaRG_UGT1A1: Life Technologies and Expression Analysis (LTEA) Assay for UDP glucuronosyltransferase (UGT1A1) using HepaRG (AID 2283538; active means hit-call score of the fitted dose curve at least 0.9, where 1 is the maximum; inactive means score below 0.9). The settings on record: mRNA level, 48 h; actives raise or lower the signal. In outline: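 Differentiated human HepaRG cells in serum-free induction medium were exposed in duplicate for 48 h to eight half-log concentrations up to 100 uM in 0.5% DMSO. UGT1A1 mRNA was quantified by TaqMan qRT-PCR, normalized to ACTB, GAPDH and POLR2A, and fitted bidirectionally against DMSO.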

Read-out in experiment [2]: UDP glucuronosyltransferase (UGT1A6), UGT1A6 (gene 54578)
Nature of the experiment: LTEA_HepaRG_UGT1A6: Life Technologies and Expression Analysis (LTEA) Assay for UDP glucuronosyltransferase (UGT1A6) using HepaRG (AID 2283539; active means hit-call score of the fitted dose curve at least 0.9, where 1 is the maximum; inactive means score below 0.9). The settings on record: mRNA level, 48 h; actives raise or lower the signal. The method in brief:
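Measures mRNA change in HepaRG hepatic cells exposed 48 h to chemicals (eight-point, maximum 100 uM, 0.5% DMSO vehicle) in serum-free induction medium. Expression normalized to endogenous controls; DMSO served as negative control and baseline.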

Read-out in experiment [3]: X-box binding protein 1 (XBP1), XBP1 (gene 7494)
Nature of the experiment: LTEA_HepaRG_XBP1: Life Technologies and Expression Analysis (LTEA) Assay for X-box binding protein 1 (XBP1) using HepaRG (AID 2283540; active means hit-call score of the fitted dose curve at least 0.9, where 1 is the maximum; inactive means score below 0.9). The settings on record: mRNA level, 48 h; actives raise or lower the signal. In outline: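 Eight concentrations (half-log, highest 100 uM, 0.5% DMSO) tested in duplicate on HepaRG cells over 48 h in serum-free induction medium; qRT-PCR of XBP1 normalised to ACTB, GAPDH, POLR2A.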

Experiment [4] can be described thus: LTEA_HepaRG_LDH_cytotoxicity: Cytotoxicity Assessment in the Life Technologies and Expression Analysis (LTEA) Assay (AID 2283563).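 On AC50: LDH activity released into spent culture medium as a marker of cell death.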 The method in brief: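 Spent-medium LDH after 48 h chemical exposure of HepaRG cells in serum-free induction medium; eight concentrations, half-log dilutions from 100 uM, duplicate wells, fitted upward relative to 0.5% DMSO.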
A short description of experiment [5]: ATG_XTT_Cytotoxicity: Cytotoxicity Assessment in the Attagene TRANS-FACTORIAL HepG2 Assay (AID 2283584). In outline:
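24 h chemical exposure of reporter-transfected HepG2; XTT signal loss vs DMSO indicates cytotoxicity.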

Experiment [6] can be described thus: TOX21_p53_BLA_p2_viability: Viability Assessment in the Tox21 HCT-116 p53 Agonism Beta-lactamase Assay, Phase 2 (AID 2283591).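 Further: compound exposure lasted 16 h at 37 °C; actives lower the ATP signal meaning cytotoxicity.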 The method in brief:
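HCT116 p53-bla cells, 4000/well, dosed after 5 h plating (217-fold dilution of DMSO stocks) and incubated 16 h at 37C. Viability taken as cellular ATP by CellTiter-Glo luminescence after 30 min RT; signal loss marks cytotoxicity.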

Experiment [7] addresses Cellular tumor antigen p53 (Homo sapiens) (UniProt P04637). Nature of the experiment: TOX21_p53_BLA_p2_ratio: Tox21 HCT-116 p53 Agonism Beta-lactamase Assay, Ratio, Phase 2 (AID 2283592). The method in brief: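 Human colon HCT116 cells with an inducible p53 beta-lactamase reporter are exposed to test chemicals for 16 h at 37C. Reporter induction is read as the 460/530 nm emission ratio after CCF4-AM loading, normalized to DMSO.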

Experiment [8] in a line: TOX21_p53_BLA_p3_viability: Viability Assessment in the Tox21 HCT-116 p53 Agonism Beta-lactamase Assay, Phase 3 (AID 2283593).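 Further: cells exposed to compound for 16 h before reading.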 The method in brief: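 HCT116 cells, 4000/well, dosed 5 h after plating by pin transfer (217-fold dilution from DMSO stock) and incubated 16 h at 37C, 5% CO2. Viability read as ATP luminescence with CellTiter-Glo after 30 min at room temperature.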

Experiment [9] has as its target Cellular tumor antigen p53 (Homo sapiens) (UniProt P04637). Nature of the experiment: TOX21_p53_BLA_p3_ratio: Tox21 HCT-116 p53 Agonism Beta-lactamase Assay, Ratio, Phase 3 (AID 2283596). The method in brief: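 HCT116 p53-bla cells (4000/well) given compound in DMSO (217-fold dilution) after 5 h, incubated 16 h at 37C. CCF4-AM substrate 2 h at room temperature; 460/530 nm emission ratio, gain fitted against DMSO.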

A short description of experiment [10]: TOX21_p53_BLA_p4_viability: Viability Assessment in the Tox21 HCT-116 p53 Agonism Beta-lactamase Assay, Phase 4 (AID 2283597).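 Further: hits lower the luminescence signal meaning cytotoxicity.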 In outline: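 Luminescent ATP readout (CellTiter-Glo, 30 min, room temperature) in the same wells as the p53 bla ratio. HCT116 cells were treated for 16 h at 37C with DMSO-dissolved compounds.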
For experiment [11], the target named is Cellular tumor antigen p53 (Homo sapiens) (UniProt P04637). Nature of the experiment: TOX21_p53_BLA_p5_ratio: Tox21 HCT-116 p53 Agonism Beta-lactamase Assay, Ratio, Phase 5 (AID 2283599). The method in brief:
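HCT-116 p53-bla cells (4000/well) plated 5 h, dosed with compound (217-fold DMSO dilution) for 16 h at 37 C; CCF4-AM substrate 2 h at room temperature. Activity is the 460/530 nm emission ratio (405 nm excitation), fitted in gain-of-signal direction versus DMSO.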

The nature of experiment [12]: TOX21_p53_BLA_p5_viability: Viability Assessment in the Tox21 HCT-116 p53 Agonism Beta-lactamase Assay, Phase 5 (AID 2283600). In outline:
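Seeded cells (4000/well) settle 5 h before compound addition. Plates then incubate 16 h at 37C, receive FRET substrate for 2 h, and finally CellTiter-Glo, with luminescence measured after a 30 min room-temperature incubation.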

Experiment [13] has as its target Cellular tumor antigen p53 (Homo sapiens) (UniProt P04637). Nature of the experiment: TOX21_p53_BLA_p4_ratio: Tox21 HCT-116 p53 Agonism Beta-lactamase Assay, Ratio, Phase 4 (AID 2283601). In outline: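 HCT-116 p53 beta-lactamase reporter cells (4000/well) preincubated 5 h, then compound (217-fold dilution of DMSO stock) for 16 h at 37C. CCF4-AM substrate added 2 h at room temperature; 460/530 nm emission ratio fitted upward versus DMSO.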

Experiment [14] is described as follows: Tanguay_ZF_120hpf_MORT_legacy: (Legacy) Oregon State University Tanguay Lab 120 Hour Post-fertilization zebrafish Assay for Mortality (AID 2283633).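 On AC50: fitted as increase in binary mortality versus DMSO negative control.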 In outline: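 Single dechorionated Tropical 5D embryos were held with test chemical (0.64% DMSO final) from 6 to 120 hpf at 28C under foil. Deaths at 24 or 120 hpf were recorded as binary calls, analysed for increase over DMSO controls.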

Experiment [15] is described as follows: Tanguay_ZF_120hpf_YSE_legacy: (Legacy) Oregon State University Tanguay Lab 120 Hour Post-fertilization zebrafish Assay for Yolk Sac Edema (AID 2283634).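 On AC50: actives raise the incidence of yolk sac edema above the DMSO baseline.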 The method in brief: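 Single dechorionated embryos were held in sealed plates at 28C with test chemical (0.64% DMSO final) from 6 hpf until 120 hpf. Edema of the yolk sac was then recorded as a binary endpoint; non-mortality endpoints were skipped for dead embryos.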

The nature of experiment [16]: Tanguay_ZF_120hpf_AXIS_legacy: (Legacy) Oregon State University Tanguay Lab 120 Hour Post-fertilization zebrafish Assay for Body Axis Malformation (AID 2283635). The method in brief: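 Each dechorionated embryo was exposed alone from 6 hpf, with DMSO at 0.64% (vol/vol) and trimethyltin chloride 5 uM as positive control. Axis malformation was recorded at 120 hpf unless the embryo had died.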

The nature of experiment [17]: Tanguay_ZF_120hpf_JAW_legacy: (Legacy) Oregon State University Tanguay Lab 120 Hour Post-fertilization zebrafish Assay for Jaw Malformation (AID 2283638).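 On AC50: active means more embryos with jaw malformation than DMSO controls.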 The method in brief:
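Wild-type 5D embryos, chorion removed at 4 hpf, dosed singly from 6 hpf; 28C static, sealed, foil-covered, to 120 hpf. Endpoint: jaw defect yes/no (brightfield); mortality excludes scoring.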

The nature of experiment [18]: Tanguay_ZF_120hpf_OTIC_legacy: (Legacy) Oregon State University Tanguay Lab 120 Hour Post-fertilization zebrafish Assay for Otic Vesicle Malformation (AID 2283639). In outline:
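Tropical 5D wild-type zebrafish embryos were exposed statically in sealed, foil-covered plates at 28C until 120 hpf, with 0.64% (vol/vol) DMSO final. Otic vesicle malformation was scored present/absent by brightfield microscopy, with DMSO as baseline.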

A short description of experiment [19]: Tanguay_ZF_120hpf_SNOU_legacy: (Legacy) Oregon State University Tanguay Lab 120 Hour Post-fertilization zebrafish Assay for Snout Malformation (AID 2283637). In outline:
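Dechorionated tropical 5D wild-type zebrafish embryos exposed statically from 6 to 120 hpf at 28C, one per well, in 0.64% DMSO. Snout malformation scored as present/absent by brightfield at 120 hpf; dead embryos not scored.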

Experiment [20] in a line: Tanguay_ZF_120hpf_EYE_legacy: (Legacy) Oregon State University Tanguay Lab 120 Hour Post-fertilization zebrafish Assay for Eye Malformation (AID 2283636).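 Further: binary presence or absence of eye malformation scored by brightfield in 120 hpf larvae.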 In outline: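 Dechorionated Tropical 5D zebrafish embryos, one per well from 6 hpf, static exposure to 120 hpf at 28C, 0.64% DMSO. Eye malformation scored present/absent by brightfield; dead embryos not scored.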

“And” between values parts separate entries of the source, which are not always exact repeats. Equal values may be shown once. Inconclusive results are not listed. Where a structure was tested more than once in an assay, its records may differ in their call. The source made the active and inactive calls. How the source made its calls, unless noted: active means hit-call score of the fitted dose curve at least 0.9, where 1 is the maximum; inconclusive means response in the unintended direction; inactive means score below 0.9.

Chain of Cellular tumor antigen p53 (Homo sapiens) (P04637 whole entry, looked up): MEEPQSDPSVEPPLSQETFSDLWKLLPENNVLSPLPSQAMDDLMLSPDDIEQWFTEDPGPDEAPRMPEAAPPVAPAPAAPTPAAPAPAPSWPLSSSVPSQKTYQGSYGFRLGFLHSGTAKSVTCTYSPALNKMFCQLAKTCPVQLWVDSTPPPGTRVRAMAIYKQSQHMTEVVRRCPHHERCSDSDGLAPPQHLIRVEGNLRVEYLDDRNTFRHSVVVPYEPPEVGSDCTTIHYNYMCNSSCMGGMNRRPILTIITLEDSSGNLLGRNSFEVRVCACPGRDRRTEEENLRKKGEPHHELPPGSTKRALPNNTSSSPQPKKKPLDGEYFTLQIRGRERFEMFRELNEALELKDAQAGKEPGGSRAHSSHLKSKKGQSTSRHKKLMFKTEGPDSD

Regarding `CCc1nc(N)nc(N)c1-c1ccc(Cl)cc1`, the compound was called inactive in [1], in [2], in [3], in experiment [5], in [6] and in [7]. Also, the result in experiment [9], in experiment [11], in experiment [12], in experiment [13], in experiment [14] and in experiment [15] was inactive. Also, the outcome in experiment [16], in [17] and in experiment [18] was inactive. The AC50 in experiment [4] was 66.1 µM (active); in experiment [6], 17.2 µM (active) and 11.8 µM (active); in experiment [7] it was 58.9 µM (active) and 27 µM (active); in experiment [8], 46.1 µM (active) and 18.5 µM (active); in experiment [10] it was 18.3 µM (active) and 15.9 µM (active) and 10.4 µM (active); in experiment [12] it was 15.3 µM (active). Moreover, in experiment [13], the AC50 is 47.9 µM (active).

On to `NCCOCCOCCN`, for which the compound was classed as inactive in [1], in [2], in [3], in experiment [4], in experiment [5] and in experiment [6]. In addition, the result in experiment [7], in experiment [8], in experiment [9], in experiment [10], in [11] and in [12] was inactive. Besides, the compound was called inactive in experiment [14], in [19], in experiment [17] and in [18].

In the case of `CCCCCCCC(=O)OC`, the compound was called inactive in experiment [1], in experiment [2], in experiment [3], in experiment [4], in experiment [5] and in [6]. For the same compound, the outcome in experiment [7], in experiment [8], in experiment [9], in [10], in experiment [12] and in experiment [14] was inactive. Further, the result in experiment [16], in experiment [20], in [19], in [17] and in experiment [18] was inactive.

On to `Cc1cc(Cc2ccc(N)c(C)c2)ccc1N`, for which, in experiment [1], the AC50 is 28.1 µM (active). The call in experiment [2], in experiment [3], in experiment [4], in experiment [5], in experiment [6] and in [7] was inactive. Also, the compound was classed as inactive in experiment [8], in experiment [9], in experiment [10], in [11], in [12] and in experiment [14]. For the same compound, the call in experiment [16], in experiment [20], in experiment [19], in experiment [17] and in [18] was inactive.

Take `c1ccc2occc2c1`: the outcome in experiment [1], in [2], in experiment [3], in experiment [4], in experiment [5] and in experiment [6] was inactive. The outcome in experiment [7], in experiment [8], in experiment [9], in experiment [10], in experiment [11] and in experiment [12] was inactive. Further, the compound was classed as inactive in experiment [14], in experiment [16], in experiment [20], in experiment [17] and in experiment [18].

Consider `CCCCCCCCCCCCCCOS(=O)(=O)O`, for which the compound was classed as inactive in experiment [1], in experiment [2], in experiment [3], in [4], in experiment [5] and in experiment [7]. Also, the outcome in experiment [8] and in experiment [9] was inactive. For the same compound, the AC50 in [6] is 74.2 µM (active); in experiment [10] it was 73.1 µM (active); in [11] it was 80.7 µM (active); in [12], 68.3 µM (active); in [14] it was 27.8 µM (active); in experiment [15], 10.8 µM (active). Moreover, the concentration at half-maximal activity (AC50) in [20] was 26.1 µM (active); in experiment [19], 24.7 µM (active); in experiment [17] it was 42.3 µM (active); in experiment [18], 9.8 µM (active).

Take `CC1=C(C)S(=O)(=O)CCS1(=O)=O`: the compound was called inactive in experiment [1], in experiment [4], in [5], in [6], in experiment [7] and in experiment [9]. The compound was called inactive in experiment [10], in experiment [11], in experiment [14], in experiment [20], in experiment [17] and in [18]. Moreover, the AC50 in experiment [2] is 282 nM (active); in [3] it was 91 µM (active).
